This is an account of results in publication PMC5892938, “SARNAclust: Semi-automatic detection of RNA protein binding motifs from immunoprecipitation data”.

Whole data set: some 11,000 sequences, median “log2 fold change” near 0.00022, cut for the highest 2% near 0.34. The list shows a part of the results.

This test concerns the target GST-SBP-SLBP (stem-loop binding protein) (Homo sapiens, UniProt Q14493 1-270). The experiment in a line: targeted RNA Bind-n-Seq; RBNS binding buffer: 25 mM Tris pH 7.5, 150 mM KCl, 3 mM MgCl2, 0.1% Tween, 0.5 mg/mL BSA, 1 mM DTT; 27 nM protein, 750 pM RNA pool; temperature not stated; high values mean tight binding. Conditions: protein: recombinant; tags: N-terminal GST and SBP (pGEX6P1-SBP); structured_RNA. Summed up: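 The protein, carrying a GST-SBP tag, was produced in Rosetta(DE3) pLysS E. coli, purified on glutathione, and mixed at 27 nM with 750 pM of a designed RNA oligo pool made by T7 transcription in RBNS binding buffer. RNA that bound was reverse transcribed using a barcoded primer of 10 nucleotides, amplified by PCR and sequenced on a MiSeq with 200-cycle paired-end reads. FLASH joined the reads, HISAT2 aligned them, and they were collapsed by barcode before the binding signal was taken as the DEseq binary-logarithm fold change of read counts for each sequence.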
Turning to “GGUCACGUCUCAAUCAACUCAUCGCCAGGAGUUUGCUCCUGUAUUUUCAACAGCUCGCAGUCAAG”, the binding signal was determined as 0.321 ± 0.274 log2 fold change.

For “GGUCACGUCUCAAUCAACUCUUUCUCAGGAGUUUCCUCCUGUUUACUCAACAGCUCGCAGUCAAG”, the binding signal was found to be 0.312 ± 0.17 log2 fold change.

As to “GGUCACGUCUCAAUCAACUCUAUCUCAGGAGUUUACUCCUGUAUAUUCAACAGCUCGCAGUCAAG”, the binding signal was found to be 0.337 ± 0.252 log2 fold change.

For “GGUCACGUCUCAAUCAACUCUUUCUCAGGAGUUUACUCCUGUAUAUUCAACAGCUCGCAGUCAAG”, the binding signal was determined as 0.355 ± 0.213 log2 fold change.

Turning to “GGUCACGUCUCAAUCAACUCAUCGUCAGGAGUUUUCUCCUGUAAACUCAACAGCUCGCAGUCAAG”, the binding signal was 0.313 ± 0.233 log2 fold change.

With “GGUCACGUCUCAAUCAACUCAAUCUCAGGAGUUUUCUCCUGUAUACUCAACAGCUCGCAGUCAAG”, the binding signal is 0.429 ± 0.219 log2 fold change.

As to “GGUCACGUCUCAAUCAACUCCAUCGAGGGGGGGAAAACCCCUUUACCCUCCAAUUCAACAGCUCGCAGUCAAG”, the binding signal came to 0.49 ± 0.445 log2 fold change.

For “GGUCACGUCUCAAUCAACUCCAUCGAGGGGGGGAAAACCCCUUUACCCUCAAUAUCAACAGCUCGCAGUCAAG”, the binding signal came to 0.429 ± 0.437 log2 fold change.

“GGUCACGUCUCAAUCAACUCAUACGAGGGGGGGAAAACCCCUUUACCCUCUCCAUCAACAGCUCGCAGUCAAG”: the binding signal amounted to 0.329 ± 0.398 log2 fold change.

Take “GGUCACGUCUCAAUCAACUCAAACGAGGGGGGGAAAACCCCUUUACCCUCCAUAUCAACAGCUCGCAGUCAAG”: the binding signal worked out at 0.344 ± 0.458 log2 fold change.

“GGUCACGUCUCAAUCAACUCAGAAGAGGGGGGGAAAACCCCUUUACCCUCCAAAUCAACAGCUCGCAGUCAAG”: the binding signal was 0.431 ± 0.433 log2 fold change.

For the sequence “GGUCACGUCUCAAUCAACUCCAAAGAGGGGGGGAAAACCCCUUUACCCUCCGCAUCAACAGCUCGCAGUCAAG”, the binding signal is 0.352 ± 0.42 log2 fold change.

As for “GGUCACGUCUCAAUCAACUCCAAAGAGGGGGGGAAAACCCCUUUACCCUCAACCUCAACAGCUCGCAGUCAAG”, the binding signal is 0.316 ± 0.391 log2 fold change.

“GGUCACGUCUCAAUCAACUCCAAAGAGGGGGGGAAAACCCCUUUACCCUCACUUUCAACAGCUCGCAGUCAAG”: the binding signal was determined as 0.398 ± 0.419 log2 fold change.

With “GGUCACGUCUCAAUCAACUCCAAAGAGGGGGGGAAAACCCCUUUACCCUCCGUUUCAACAGCUCGCAGUCAAG”, the binding signal stood at 0.395 ± 0.435 log2 fold change.

On to “GGUCACGUCUCAAUCAACUCCAAAGAGGGGGGGAAAACCCCUUUACCCUCGUCCUCAACAGCUCGCAGUCAAG”, for which the binding signal was found to be 0.369 ± 0.406 log2 fold change.

Consider “GGUCACGUCUCAAUCAACUCCAAAGAGGGGGGGAAAACCCCUUUACCCUCCACAUCAACAGCUCGCAGUCAAG”, for which the binding signal was 0.399 ± 0.418 log2 fold change.

Consider “GGUCACGUCUCAAUCAACUCUAUCGAGGGGGGGAAAACCCCUUUACCCUCACACUCAACAGCUCGCAGUCAAG”, for which the binding signal was 0.573 ± 0.408 log2 fold change.

“GGUCACGUCUCAAUCAACUCUUCCGAGGGGGGGAAAACCCCUUUACCCUCACUAUCAACAGCUCGCAGUCAAG”: the binding signal was found to be 0.347 ± 0.442 log2 fold change.

As to “GGUCACGUCUCAAUCAACUCAAUCGAGGGGGGGAAAACCCCUUUACCCUCACUCUCAACAGCUCGCAGUCAAG”, the binding signal came to 0.375 ± 0.412 log2 fold change.

Consider “GGUCACGUCUCAAUCAACUCCAUCGAGGGGGGGAAAACCCCUUUACCCUCACUCUCAACAGCUCGCAGUCAAG”, for which the binding signal stood at 0.322 ± 0.422 log2 fold change.

“GGUCACGUCUCAAUCAACUCUCCCGAGGGGGGGAAAACCCCUUUACCCUCACUAUCAACAGCUCGCAGUCAAG”: the binding signal was 0.31 ± 0.449 log2 fold change.

For “GGUCACGUCUCAAUCAACUCACACGAGGGGGGGAAAACCCCUUUACCCUCUCUAUCAACAGCUCGCAGUCAAG”, the binding signal turned out to be 0.553 ± 0.407 log2 fold change.

For “GGUCACGUCUCAAUCAACUCUACAGAGGGGGGGAAAACCCCUUUACCCUCACUCUCAACAGCUCGCAGUCAAG”, the binding signal stood at 0.332 ± 0.424 log2 fold change.

On to “GGUCACGUCUCAAUCAACUCACACGAGGGGGGGAAAACCCCUUUACCCUCUACCUCAACAGCUCGCAGUCAAG”, for which the binding signal was found to be 0.472 ± 0.426 log2 fold change.

For “GGUCACGUCUCAAUCAACUCUCUCGAGGGGGGGAAAACCCCUUUACCCUCACAAUCAACAGCUCGCAGUCAAG”, the binding signal was 0.571 ± 0.435 log2 fold change.

With “GGUCACGUCUCAAUCAACUCUAUCGAGGGGGGGAAAACCCCUUUACCCUCACAAUCAACAGCUCGCAGUCAAG”, the binding signal came to 0.599 ± 0.418 log2 fold change.

In the case of “GGUCACGUCUCAAUCAACUCAAUAGAGGGGGGGAAAACCCCUUUGCCCUCGAAAUCAACAGCUCGCAGUCAAG”, the binding signal turned out to be 0.399 ± 0.404 log2 fold change.

In the case of “GGUCACGUCUCAAUCAACUCCAUAGAGGGGGGGAAAACCCCUUUGCCCUCGAAAUCAACAGCUCGCAGUCAAG”, the binding signal is 0.382 ± 0.389 log2 fold change.

Regarding “GGUCACGUCUCAAUCAACUCAAUAGAGGGGGGGAAAACCCCUUUGCCCUCAACAUCAACAGCUCGCAGUCAAG”, the binding signal was found to be 0.421 ± 0.37 log2 fold change.

Take “GGUCACGUCUCAAUCAACUCAAUAGAGGGGGGGAAAACCCCUUUGCCCUCAAUCUCAACAGCUCGCAGUCAAG”: the binding signal worked out at 0.451 ± 0.42 log2 fold change.

As to “GGUCACGUCUCAAUCAACUCAUUAGAGGGGGGGAAAACCCCUUUGCCCUCAUACUCAACAGCUCGCAGUCAAG”, the binding signal worked out at 0.461 ± 0.451 log2 fold change.

Turning to “GGUCACGUCUCAAUCAACUCCUUAGAGGGGGGGAAAACCCCUUUGCCCUCAUACUCAACAGCUCGCAGUCAAG”, the binding signal came to 0.464 ± 0.44 log2 fold change.

In the case of “GGUCACGUCUCAAUCAACUCAUUAGAGGGGGGGAAAACCCCUUUGCCCUCAAAAUCAACAGCUCGCAGUCAAG”, the binding signal is 0.487 ± 0.428 log2 fold change.

Take “GGUCACGUCUCAAUCAACUCACUAGAGGGGGGGAAAACCCCUUUGCCCUCAUACUCAACAGCUCGCAGUCAAG”: the binding signal was 0.37 ± 0.365 log2 fold change.

“GGUCACGUCUCAAUCAACUCACUAGAGGGGGGGAAAACCCCUUUGCCCUCCAACUCAACAGCUCGCAGUCAAG”: the binding signal is 0.317 ± 0.385 log2 fold change.
